Assay results: PubChem BioAssay (Tox21)
Records with an inconclusive call do not appear. Active and inactive are the calls of the source. Unless noted, the call rests on the fitted dose curve; in most records, active means well fitted curve in the direction sought with a large enough effect in the repeat runs; inconclusive means weak or mixed curves; inactive means no such curve, though single readings can be large; an effect the other way counts as inactive or inconclusive.

How the values were obtained:
[1] = qHTS assay to identify aromatase inhibitors - cell viability counter screen (AID 743084);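 further: cells stimulated with testosterone during compound exposure; nearly all actives have a fitted effect of over 55% in size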
[2] = target: Aryl hydrocarbon receptor (Homo sapiens) (UniProt P35869); experiment: qHTS assay to identify small molecule that activate the aryl hydrocarbon receptor (AhR) signaling pathway (AID 743085); further: nearly all actives have a fitted effect of over 15% in size; further: potency means the concentration at half of the fitted maximal effect;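 on activation: HG2L7.5c1 human HepG2 liver cells with stably integrated DRE-driven firefly reporter; series mostly up to about 70 µM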
Outline: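 Reporter assay in engineered HepG2 line HG2L7.5c1, whose plasmid carries twenty dioxin responsive elements upstream of firefly luciferase. Treatment lasted 24 h at 37C; ONE-Glo luminescence gauged induction.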

[3] = qHTS assay to identify small molecule that activate the aryl hydrocarbon receptor (AhR) signaling pathway - cell viability counter screen (AID 743086);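 further: HepG2 liver cells carrying the AhR DRE luciferase reporter; series mostly up to about 70 µM; nearly all actives have a fitted effect of over 45% in size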
Outline: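 HepG2-AhR-luc (HG2L7.5c1) cells, 4000/well, were preincubated 5 h at 37C, exposed to compound in qHTS format for 24 hr at 37C, then given CellTiter-Fluor for 30 min; viability was read as fluorescence in the reporter wells.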

[4] = target: Peroxisome proliferator-activated receptor gamma (Homo sapiens) (UniProt P37231); experiment: qHTS assay to identify small molecule agonists of the peroxisome proliferator-activated receptor gamma (PPARg) signaling pathway (AID 743094; active means well fitted activation curve with a large enough effect in the signal ratio in the repeat runs, not every such curve was filed as active; the % refers to the signal ratio)
Outline: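 GeneBLAzer PPARg UAS-bla HEK293H cells were plated, rested 5 h, then exposed to compounds for 17 h at 37C. Beta-lactamase activity was read by LiveBLAzer B/G FRET substrate fluorescence after 1 h at room temperature.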

[5] = target: Peroxisome proliferator-activated receptor gamma (Homo sapiens) (UniProt P37231); experiment: qHTS assay to identify small molecule antagonists of the peroxisome proliferator-activated receptor gamma (PPARg) signaling pathway (AID 743191; calls by dose curve; further: series mostly up to about 63 µM; nearly all actives have a fitted effect of over 30% in size)
Outline: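 GeneBLAzer PPARg UAS-bla HEK293H cells carrying a UAS-driven beta-lactamase reporter were plated at 3000 cells/well, preincubated 5 h at 37C, then given compound for 17 h at 37C; LiveBLAzer B/G FRET substrate was read after 1 h at room temperature.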

[6] = qHTS assay to identify small molecule antagonists of the peroxisome proliferator-activated receptor gamma (PPARg) signaling pathway - cell viability counter screen (AID 743194); further: nearly all actives have a fitted effect of over 55% in size
Outline: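 PPARg-UAS-bla HEK293H cells were plated, rested 5 h at 37 C, then treated with compounds plus rosiglitazone (50 nM final) for 17 h at 37 C; viability was then read by CellTiter-Glo luminescence after 30 min at room temperature.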

[7] = qHTS assay for small molecule agonists of the antioxidant response element (ARE) signaling pathway (AID 743202; active means well fitted activation curve with a large enough effect in the signal ratio in the repeat runs, not every such curve was filed as active; the % refers to the signal ratio; further: potency means the concentration at half of the fitted maximal effect)
Outline: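 Read-out: LiveBLAzer B/G FRET substrate fluorescence after 2 h at room temperature, following 16 h compound treatment at 37 C of HepG2 cells carrying an ARE-driven beta-lactamase reporter.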

[8] = qHTS assay for small molecule agonists of the antioxidant response element (ARE) signaling pathway - cell viability counter screen (AID 743203; calls by dose curve; further: nearly all actives have a fitted effect of over 55% in size)
Outline: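 ARE-bla HepG2 cells were plated, rested 5 h at 37C/5% CO2, then exposed to compounds in DMSO for 16 h. Viability was read as CellTiter-Glo luminescence after 30 min at room temperature, in the same wells as the ARE screen.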

[9] = qHTS assay for small molecule activators of the heat shock response signaling pathway - cell viability counter screen (AID 743209); further: nearly all actives have a fitted effect of over 50% in size
Outline: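 HSE-bla HeLa cells plated overnight, then exposed to Tox21 compounds (23 nL in DMSO) for 5 h at 37 C. After the bla reporter read, CellTiter-Glo was added in the same wells and luminescence read after 30 min at room temperature.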

[10] = qHTS assay for small molecule activators of the heat shock response signaling pathway (AID 743210; active means well fitted activation curve with a large enough effect in the signal ratio in the repeat runs, with a control signal flat, not every such curve was filed as active; the % refers to the signal ratio; further: series mostly up to about 63 µM)
Outline: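 HSE-bla HeLa cells (beta-lactamase reporter under heat shock response elements) were exposed to compounds for 5 h at 37 C, then loaded with LiveBLAzer B/G FRET substrate for 2.5 h at room temperature before fluorescence reading.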

Measured: Potency

Chain of Peroxisome proliferator-activated receptor gamma (Homo sapiens) (P37231 whole entry, looked up): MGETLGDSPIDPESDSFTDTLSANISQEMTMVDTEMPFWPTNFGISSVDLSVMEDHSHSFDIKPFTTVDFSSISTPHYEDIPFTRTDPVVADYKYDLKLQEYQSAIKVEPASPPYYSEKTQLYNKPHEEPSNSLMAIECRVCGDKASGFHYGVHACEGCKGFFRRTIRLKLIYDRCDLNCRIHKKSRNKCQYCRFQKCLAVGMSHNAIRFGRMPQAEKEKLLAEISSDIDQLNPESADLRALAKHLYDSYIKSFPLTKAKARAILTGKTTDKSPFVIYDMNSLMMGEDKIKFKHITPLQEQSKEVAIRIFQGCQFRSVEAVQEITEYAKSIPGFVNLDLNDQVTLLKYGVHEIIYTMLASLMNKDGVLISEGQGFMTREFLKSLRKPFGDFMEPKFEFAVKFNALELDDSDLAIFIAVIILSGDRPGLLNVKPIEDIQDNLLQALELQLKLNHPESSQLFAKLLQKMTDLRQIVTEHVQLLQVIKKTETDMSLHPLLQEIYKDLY
Chain of Aryl hydrocarbon receptor (Homo sapiens) (P35869 whole entry, looked up): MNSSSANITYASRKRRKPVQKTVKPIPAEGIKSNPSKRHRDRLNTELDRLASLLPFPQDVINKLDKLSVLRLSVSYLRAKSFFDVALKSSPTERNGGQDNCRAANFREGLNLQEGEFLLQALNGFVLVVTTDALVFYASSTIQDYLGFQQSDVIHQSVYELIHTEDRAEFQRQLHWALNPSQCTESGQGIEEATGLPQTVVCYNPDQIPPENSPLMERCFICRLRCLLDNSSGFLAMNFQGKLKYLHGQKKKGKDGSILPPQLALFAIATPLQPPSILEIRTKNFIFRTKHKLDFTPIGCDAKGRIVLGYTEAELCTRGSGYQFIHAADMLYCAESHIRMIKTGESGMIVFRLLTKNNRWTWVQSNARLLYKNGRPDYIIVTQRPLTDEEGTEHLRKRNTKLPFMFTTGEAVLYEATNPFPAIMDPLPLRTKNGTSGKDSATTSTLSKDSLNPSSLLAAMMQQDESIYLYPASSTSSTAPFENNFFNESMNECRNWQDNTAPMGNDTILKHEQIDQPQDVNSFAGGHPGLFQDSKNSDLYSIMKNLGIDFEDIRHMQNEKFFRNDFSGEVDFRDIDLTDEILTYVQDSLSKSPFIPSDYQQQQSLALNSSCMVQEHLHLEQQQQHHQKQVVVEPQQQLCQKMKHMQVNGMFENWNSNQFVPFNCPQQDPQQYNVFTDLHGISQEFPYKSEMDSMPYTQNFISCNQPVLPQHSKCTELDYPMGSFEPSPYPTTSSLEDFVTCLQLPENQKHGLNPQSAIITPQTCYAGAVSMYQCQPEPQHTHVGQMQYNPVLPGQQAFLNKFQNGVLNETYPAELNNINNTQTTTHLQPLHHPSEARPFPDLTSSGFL

C=CC(=O)N1CCOCC1
inactive: all assays above

CCCCCCCCCCCl
inactive: all assays above

CC1=CC(=O)CCC1
inactive: all assays above

OC1OC[C@@H](O)[C@H](O)[C@H]1O (stereo partly drawn)
inactive: all assays above

CC(C)c1ccc2oc3nc(N)c(C(=O)O)cc3c(=O)c2c1
active: [2] 0.841 µM | [7] 23.7 µM
inactive: all other assays above

OCc1ccccn1
active: [7] 11.9 µM
not listed: [10]
inactive: all other assays above

C#CC(O)C(CC)CCCC (stereo not drawn)
not listed: [10]
inactive: all other assays above

COC(C(=O)O)c1ccccc1 (stereo not drawn)
inactive: all assays above

CCC(C)(C)C1CCC(OC)CC1 (stereo not drawn)
inactive: all assays above

c1ccc2cnncc2c1
not listed: [10]
inactive: all other assays above

OCCCCCCO
inactive: all assays above

CSc1ccc(C=O)cc1
not listed: [10]
inactive: all other assays above

Nc1nc2c(ncn2CCC(CO)CO)c(=O)[nH]1
not listed: [10]
inactive: all other assays above

O=C(O)c1ccc[n+]([O-])c1
not listed: [9] | [10]
inactive: all other assays above

C=CCSCC1Nc2cc(Cl)c(S(N)(=O)=O)cc2S(=O)(=O)N1 (stereo not drawn)
not listed: [10]
inactive: all other assays above

CCCCCOC(=O)Nc1nc(=O)n([C@@H]2O[C@H](C)[C@@H](O)[C@H]2O)cc1F
not listed: [10]
inactive: all other assays above

CCCC=O
inactive: all assays above

O=C(O)C(O)[C@H](O)[C@@H](O)[C@H](O)[C@H](O)CO (stereo partly drawn)
not listed: [9] | [10]
inactive: all other assays above

NCCN1CCNC1=O
inactive: all assays above

C=C(C)C(=O)NCCCN(C)C
inactive: all assays above

Cc1ncc(CSSCc2cnc(C)c(O)c2CO)c(CO)c1O
not listed: [9] | [10]
inactive: all other assays above

CCCc1ccc(N)cc1
inactive: all assays above

CCCCc1ccc2cccc(S(=O)(=O)O)c2c1
not listed: [9] | [10]
inactive: all other assays above

Nc1[nH]c(=O)ncc1F
not listed: [9] | [10]
inactive: all other assays above
